# In all, about 140,000 sequences were measured (“enrichment ratio after two sorts for PhoP signalling”: median about 0, highest 2% from about 11 on). What follows is part of a selection rich in the highest values, with near analogues and random picks from the rest.
# B1: PhoQ; a variant is named by its letters at X, in order, P23837 (parent)
# chain: MKKLLRLFFPLSLRVRFLLATAAVVLVLSLAYGMVALIGYSVSFDKTTFRLLRGESNLFYTLAKWENNKLHVELPENIDKQSPTMTLIYDENGQLLWAQRDVPWLMKMIQPDWLKSNGFHEIEADVNDTSLLLSGDHSIQQQLQEVREDDDDAEMTHSVAVNVYPATSRMPKLTIVVVDTIPVELKSSYMVWSWFIYVLSANLLLVIPLLWVAAWWSLRPIEALAKEVRELEEHNRELLNPATTRELTSLVRNLNRLLKSERERYDKYRTTLTDLTHSLKTPLXXLQXXLRSLRSEKMSVSDAEPVMLEQISRISQQIGYYLHRASMRGGTLLSRELHPVAPLLDNLTSALNKVYQRKGVNISLDISPEISFVGEQNDFVEVMGNVLDNACKYCLEFVEISARQTDEHLYIVVEDDGPGIPLSKREVIFDRGQRVDTLRPGQGVGLAVAREITEQYEGKIVAGESMLGGARMEVIFGRQHSAPKDE
# Variants of: B1
# Assay: enrichment ratio after two sorts for PhoP signalling (ratio (wild type AVST 3.29)); higher = more functional
# Settings: with PhoP (E. coli)
row,Variant,enrichment ratio
1,KCTM,≤ 0.25
2,VSTM,14.3
3,VFTM,≤ 0.25
4,VCTM,23
5,NSTM,≤ 0.25
6,VSWM,2.15
7,EPCV,≤ 0.25
8,PQFI,≤ 0.25
9,IWAV,≤ 0.25
10,PCTF,≤ 0.25
11,RWFD,≤ 0.25
12,PLLQ,≤ 0.25
13,ACLR,8.18
14,ASLR,3.29
15,ACLQ,11.6
16,ADLQ,3.02
17,LQLQ,≤ 0.25
18,ASLQ,11.8
19,VHLQ,≤ 0.25
20,KCLQ,≤ 0.25
21,AILQ,13.6
22,ASTA,9.73
23,ALLQ,14.7
24,FDLT,≤ 0.25

row,Variant,enrichment ratio
1,DGHY,≤ 0.25
2,FIKM,≤ 0.25
3,HWCE,≤ 0.25
4,SDKP,≤ 0.25
5,YSIR,≤ 0.25
6,WSFS,≤ 0.25
7,KRRI,≤ 0.25
8,SLHA,≤ 0.25
9,IGLE,≤ 0.25
10,TPMA,≤ 0.25
11,KSGA,≤ 0.25
12,ELRR,≤ 0.25
13,FQKN,≤ 0.25
14,CNES,≤ 0.25
15,IDKS,≤ 0.25
16,TVPS,≤ 0.25
17,AYLQ,0.526
18,TKLQ,6.41
19,ATLQ,11.5
20,AGLQ,13.5
21,HKLQ,≤ 0.25
22,MFLQ,≤ 0.25
23,AQLQ,5.87
24,GGLQ,3.13

row,Variant,enrichment ratio
1,MGLQ,16
2,MGLR,≤ 0.25
3,AKLQ,41.4
4,TGLQ,9.97
5,NIMF,≤ 0.25
6,YKKL,≤ 0.25
7,ESDI,≤ 0.25
8,PSMS,≤ 0.25
9,WGKP,≤ 0.25
10,QAMN,≤ 0.25
11,KCTY,≤ 0.25
12,HVTY,≤ 0.25
13,VCTY,≤ 0.25
14,TCTY,14.7
15,LSTY,≤ 0.25
16,SCTY,15.6
17,DNQA,≤ 0.25
18,WMWR,≤ 0.25
19,GEYP,≤ 0.25
20,DMMD,≤ 0.25
21,ACMK,17.8
22,ACGA,≤ 0.25
23,ACMG,14.3
24,ACWF,≤ 0.25

row,Variant,enrichment ratio
1,ACMT,10.1
2,ACMA,34.1
3,ACGF,6.85
4,ACMF,14.4
5,ACMW,≤ 0.25
6,ACVA,3.46
7,ACVG,4.01
8,ACMR,1.61
9,PYWL,≤ 0.25
10,DKNN,≤ 0.25
11,FTRE,≤ 0.25
12,QRLI,≤ 0.25
13,FFKH,≤ 0.25
14,NCDG,≤ 0.25
15,QIFY,≤ 0.25
16,VWPM,≤ 0.25
17,ACMS,8.75
18,ACGG,4.87
19,ACIG,12.3
20,ACVC,1.02
21,ACMI,21
22,ACMV,7.12
23,ACMQ,31.7
24,ACWQ,≤ 0.25

row,Variant,enrichment ratio
1,WGDV,≤ 0.25
2,VHHQ,≤ 0.25
3,TTPE,≤ 0.25
4,MDFT,≤ 0.25
5,RPHC,≤ 0.25
6,NELR,≤ 0.25
7,MQVH,2.29
8,TPTT,≤ 0.25
9,DNQN,≤ 0.25
10,SLQI,5.02
11,DMQI,≤ 0.25
12,NQCE,≤ 0.25
13,SNCE,≤ 0.25
14,SQQI,2.33
15,SPAY,≤ 0.25
16,DNQI,22.9
17,SNYI,0.257
18,SNAY,14.8
19,SNQI,12.5
20,SQCE,24.1
21,REHF,≤ 0.25
22,APRY,≤ 0.25
23,WCFP,≤ 0.25
24,VRKW,≤ 0.25

row,Variant,enrichment ratio
1,HDVL,≤ 0.25
2,SLKT,≤ 0.25
3,PVHR,≤ 0.25
4,GYTV,≤ 0.25
5,YWVH,≤ 0.25
6,HHYP,≤ 0.25
7,SQTH,3.03
8,SQSA,3.01
9,SRSA,≤ 0.25
10,SNSA,13.1
11,SQCA,8.55
12,SNCI,21.8
13,SQCK,9.83
14,SNDH,≤ 0.25
15,SNCA,16.8
16,SNHF,≤ 0.25
17,SQCI,15.6
18,SNHI,≤ 0.25
19,DNPA,≤ 0.25
20,ILGQ,≤ 0.25
21,SFVQ,≤ 0.25
22,YVYP,≤ 0.25
23,FFCP,≤ 0.25
24,LDYA,≤ 0.25

row,Variant,enrichment ratio
1,SSGM,13.4
2,SICE,1.33
3,KYCV,≤ 0.25
4,SICV,16.6
5,SICI,21
6,SSWM,6.76
7,SILH,3.1
8,SITW,4
9,SSPM,0.954
10,SQTM,6.18
11,SSTM,21.4
12,SSGD,≤ 0.25
13,DMMP,≤ 0.25
14,NRRM,≤ 0.25
15,YLRW,≤ 0.25
16,TKFH,≤ 0.25
17,LSNL,≤ 0.25
18,EACR,≤ 0.25
19,HEFW,≤ 0.25
20,LKYV,≤ 0.25
21,KYAM,≤ 0.25
22,KSVM,≤ 0.25
23,TSVM,3.12
24,PLTM,≤ 0.25

row,Variant,enrichment ratio
1,SIMD,4.7
2,WLTM,≤ 0.25
3,SICA,8.12
4,SLTM,12.5
5,KYCS,≤ 0.25
6,SICS,16.9
7,SIAM,20.8
8,SSVM,17.6
9,DEHQ,≤ 0.25
10,SHVQ,≤ 0.25
11,KNSF,≤ 0.25
12,EDWM,≤ 0.25
13,PVLM,≤ 0.25
14,VLTM,≤ 0.25
15,LLTM,≤ 0.25
16,SIGM,9.86
17,FIGM,≤ 0.25
18,SIWM,≤ 0.25
19,WICG,≤ 0.25
20,TLTM,19
21,FICK,≤ 0.25
22,SICK,14.6
23,FICM,12.9
24,SICG,22

row,Variant,enrichment ratio
1,KYCG,≤ 0.25
2,NHYV,≤ 0.25
3,EHWN,≤ 0.25
4,HWKG,≤ 0.25
5,HYVN,≤ 0.25
6,FNKS,≤ 0.25
7,WKFR,≤ 0.25
8,VMIH,≤ 0.25
9,FQCV,≤ 0.25
10,SIRL,≤ 0.25
11,GTTM,4.35
12,KYCL,≤ 0.25
13,TTTM,19.4
14,WICM,≤ 0.25
15,KYTM,≤ 0.25
16,YTTM,8.49
17,KYCM,≤ 0.25
18,SICL,11.3
19,SITM,22.9
20,SICM,14.4
21,SRTM,1.44
22,NSAY,≤ 0.25
23,MERT,≤ 0.25
24,IMPC,≤ 0.25

row,Variant,enrichment ratio
1,AHIW,≤ 0.25
2,YHGK,≤ 0.25
3,MHLE,≤ 0.25
4,TWGP,≤ 0.25
5,GSVG,≤ 0.25
6,SICQ,27.6
7,SIPM,19.8
8,STTM,14.3
9,SIGQ,10.4
10,KYCQ,≤ 0.25
11,SIPA,0.817
12,LTTM,≤ 0.25
13,KYPM,≤ 0.25
14,QETM,≤ 0.25
15,VWYY,≤ 0.25
16,EDMQ,≤ 0.25
17,VNHC,≤ 0.25
18,AYRQ,≤ 0.25
19,YGPP,≤ 0.25
20,IQKL,≤ 0.25
21,GASY,≤ 0.25
22,SPIT,≤ 0.25
23,AGYW,≤ 0.25
24,LTLH,≤ 0.25

row,Variant,enrichment ratio
1,KSLH,≤ 0.25
2,STLH,12.2
3,SPLH,≤ 0.25
4,ATLH,11.5
5,SELH,19.4
6,SRLH,≤ 0.25
7,KYLH,≤ 0.25
8,SSLH,11.4
9,NSLH,≤ 0.25
10,SYLH,0.355
11,ITLH,≤ 0.25
12,ASPV,0.706
13,LLVM,≤ 0.25
14,PRDH,≤ 0.25
15,IQGR,≤ 0.25
16,RVGK,≤ 0.25
17,TQAC,4.85
18,VIMQ,≤ 0.25
19,WTKP,≤ 0.25
20,ENII,≤ 0.25
21,GTLH,8.02
22,TTLH,19.7
23,YTLH,0.617
24,MYEQ,≤ 0.25

row,Variant,enrichment ratio
1,NELV,2.93
2,YGLT,7.13
3,NQLV,≤ 0.25
4,QELV,≤ 0.25
5,TQLV,26.3
6,SELV,19.5
7,YGLA,12.8
8,SILV,2.22
9,TELV,25.1
10,EQLV,≤ 0.25
11,YGLS,7.31
12,SLLV,6.62
13,WPNN,≤ 0.25
14,YKHG,≤ 0.25
15,AFWQ,≤ 0.25
16,GIFI,≤ 0.25
17,TQRG,≤ 0.25
18,LAFQ,2.23
19,NEYD,≤ 0.25
20,EVIK,≤ 0.25
21,QFDL,≤ 0.25
22,MRMI,≤ 0.25
23,SINK,1.25
24,RMYK,≤ 0.25

row,Variant,enrichment ratio
1,YTLV,15.7
2,ITLV,7.88
3,YYLV,≤ 0.25
4,GTLV,7.85
5,MILV,13
6,FTLV,10.2
7,MIHK,≤ 0.25
8,MFLV,≤ 0.25
9,LTLV,1.55
10,ATLV,12.7
11,TTLV,17.9
12,CTLV,0.326
13,FHSF,≤ 0.25
14,HDGN,≤ 0.25
15,TQVH,8.69
16,LPSI,≤ 0.25
17,ANRW,≤ 0.25
18,MCHW,≤ 0.25

# Reference: a collection of fitness landscapes (doi:10.1126/science.1257360)
